# Test results taken from paper PMC7819943, “Rice protein-binding microarrays: a tool to detect cis-acting elements near promoter regions in rice”.
# The full ranking holds about 35,000 sequences; the median of “fluorescence intensity (a.u.)” is about 10,000, and the highest 2% start at about 52,000. Many of the other results were omitted from the sample, so the highest values are more common in it than they were.
# Molecular target: T1, OsWOX13 (Oryza sativa, UniProt Q5QMM3 1-267)
# T1 sequence: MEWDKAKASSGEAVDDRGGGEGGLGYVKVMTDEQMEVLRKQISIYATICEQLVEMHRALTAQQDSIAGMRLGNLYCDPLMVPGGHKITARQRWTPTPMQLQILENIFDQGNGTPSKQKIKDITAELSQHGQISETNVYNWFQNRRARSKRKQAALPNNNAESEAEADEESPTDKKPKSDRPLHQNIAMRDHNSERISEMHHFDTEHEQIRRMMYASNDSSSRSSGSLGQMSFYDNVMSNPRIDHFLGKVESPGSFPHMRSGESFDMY
# Assay: protein-binding microarray (RPBM); PBS, 2% BSA, 51.3 ng/ul salmon testes DNA, 50 uM zinc acetate, 200 nM TF, 25 C, 1 h; high values mean tight binding
# Conditions: protein: recombinant; tags: N-terminal polyhistidine and DsRed monomer fusion (pET32a); label: CyDye5-dUTP incorporated in the synthesized complementary strand; 3' TTTTT single-stranded linker to array surface; dsDNA, one strand shown
# Procedure, shortened: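 For the binding signal, per-feature fluorescence intensity was read in arbitrary units on an Axon 4000B scanner. Before scanning, a 2% BSA-blocked custom Agilent array made double-stranded with Cy5-dUTP was washed after 1 h at 25 °C with 200 nM protein and 50 µM zinc acetate. The proteins were Ni–NTA-purified transcription factors with N-terminal polyhistidine and DsRed fusions, expressed in E. coli BL21-CodonPlus.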
row,Sequence,binding signal
1,ACTATTGGAGTATGGTGCGTGATTGTCCACAATTTATTCACGGAGTCACCTAGTGCAG,3150 fluorescence intensity (a.u.)
2,AAGACTAAAGGCTCAATTGATTGGACGGGAGATATGAAAACGGAGTCACCTAGTGCAG,9490 fluorescence intensity (a.u.)
3,TTCAATTTGATTTTGATTTTAGGTGAATCTATAGATATCACGGAGTCACCTAGTGCAG,9990 fluorescence intensity (a.u.)
4,TGTATTGCCTAATTAATTTTATGCGCCTTTAATTTACTGCCGGAGTCACCTAGTGCAG,16800 fluorescence intensity (a.u.)
5,AAAGTAGTTAATTACTGCTAATTACATGGATTAGTTGGGTCGGAGTCACCTAGTGCAG,33500 fluorescence intensity (a.u.)
6,ACATTTGTGATTTTCCTAGGTAATGGTGAGATTTTATAGGCGGAGTCACCTAGTGCAG,3220 fluorescence intensity (a.u.)
7,TAAGTTAAATAACTATTAATTGTGGCCTGTGCTCAGCCTTCGGAGTCACCTAGTGCAG,9070 fluorescence intensity (a.u.)
8,ATTGATTGTAGCCAAAATAAATTTTACTAAATTTTGCCAACGGAGTCACCTAGTGCAG,32500 fluorescence intensity (a.u.)
9,AAAATAAATTTGACTGTGAATATACGTTAACTGGTCATAGCGGAGTCACCTAGTGCAG,23100 fluorescence intensity (a.u.)
10,CCAAAATATATTAATTAGCTCAGGTATGTACCCGCCCAATCGGAGTCACCTAGTGCAG,10700 fluorescence intensity (a.u.)
11,ACATTAATGTGATTTCCCATTTCTACCCTATAGTTCAACACGGAGTCACCTAGTGCAG,12800 fluorescence intensity (a.u.)
12,AATATATGGATAATTGTACTAGATTATCCTATTTCATACACGGAGTCACCTAGTGCAG,6460 fluorescence intensity (a.u.)
13,AGTGGCTGCCGAATTAATTGGATCGCGTGCTGCGTGCGTGCGGAGTCACCTAGTGCAG,5740 fluorescence intensity (a.u.)
14,TGTTAACCAGATTTATTATATTTGAAAATGTCACCTCCAACGGAGTCACCTAGTGCAG,8160 fluorescence intensity (a.u.)
15,ACCCTCATCTCTTCTCCTGATTGAATTGTCTTCCTCAACCCGGAGTCACCTAGTGCAG,30400 fluorescence intensity (a.u.)
16,TCTAATTGGCTTACTTAATATGATTCGATCCTACAACCTCCGGAGTCACCTAGTGCAG,53700 fluorescence intensity (a.u.)
17,CATGTTAATTTGGGACGAGAGTCGGACTCCTATTTCCTTTCGGAGTCACCTAGTGCAG,7570 fluorescence intensity (a.u.)
18,ATAGATAGATAGATAGATAGATAGATTGATCGATCGATCGCGGAGTCACCTAGTGCAG,55400 fluorescence intensity (a.u.)
19,GATGATGTGACTGAAAAGTTGTATGTGTATGACATATTGACGGAGTCACCTAGTGCAG,11500 fluorescence intensity (a.u.)
20,CTGCCTGTAAATTTCTGTGATTTGATGTTTGCCTCTGTTGCGGAGTCACCTAGTGCAG,11300 fluorescence intensity (a.u.)
21,ATTGCAGATTGATTTATCTCGTCAAGATTGATGAGCATGCCGGAGTCACCTAGTGCAG,63500 fluorescence intensity (a.u.)
22,ACTTGTATATTTGTGGATTGATACATTACATATTGATCTACGGAGTCACCTAGTGCAG,5160 fluorescence intensity (a.u.)
23,CCAACTAATCATGCTTAGTTAGCAATTAAGCCATAAACAACGGAGTCACCTAGTGCAG,9180 fluorescence intensity (a.u.)

row,Sequence,binding signal
1,CCTTAATTGTGGGGCTGACTGCTATTTTCTATATCATGTGCGGAGTCACCTAGTGCAG,56000 fluorescence intensity (a.u.)
2,AACTAATTAATTTATTGGCAGGCACTGGCCTACCAAACCTCGGAGTCACCTAGTGCAG,53100 fluorescence intensity (a.u.)
3,TGGTAATTTTATGATTAAATTGACACTAACAAACTTATAGCGGAGTCACCTAGTGCAG,57200 fluorescence intensity (a.u.)
4,TTATTTATCAGTCTGATTTTATATAATGTAATATTATGCACGGAGTCACCTAGTGCAG,3150 fluorescence intensity (a.u.)
5,AATCATGGCGTAATTAGGCTTAAAAGATTCGTCTCGCAATCGGAGTCACCTAGTGCAG,3620 fluorescence intensity (a.u.)
6,TTTGACAAATTTGACAACTCCTCTAGCTCCCACTGCTACTCGGAGTCACCTAGTGCAG,38200 fluorescence intensity (a.u.)
7,GACCAACGGTGATTATTAACATGATCTATATCTATCTATCCGGAGTCACCTAGTGCAG,5820 fluorescence intensity (a.u.)
8,AGGATTGTTTCTGATGATTTGGGCCCGGAAAGACATAAGGCGGAGTCACCTAGTGCAG,7510 fluorescence intensity (a.u.)
9,ATTTCTGATTGGTGAGATGGGTGATTCGGTAGGCCATTGGCGGAGTCACCTAGTGCAG,40100 fluorescence intensity (a.u.)
10,AGCTGCATATATTGATTGACAGGTGTACCGATTCCTTATGCGGAGTCACCTAGTGCAG,54400 fluorescence intensity (a.u.)
11,TAGAGAGATTGATATTTCATGTGCTCTAGAGATGGTTGAGCGGAGTCACCTAGTGCAG,28900 fluorescence intensity (a.u.)
12,CCTGATTTCTAAAGAAAGCCGTCCGGTTTTAACTGAGTCTCGGAGTCACCTAGTGCAG,10100 fluorescence intensity (a.u.)
13,AGTTATGTAATTGGATCATGAGTAGATATACATGTGTGCTCGGAGTCACCTAGTGCAG,29300 fluorescence intensity (a.u.)
14,CATGGTGAATTGGTGATTTTATAATGATGCTAAGCTTTGACGGAGTCACCTAGTGCAG,4860 fluorescence intensity (a.u.)
15,TAGATGATTATTATGATAGGATTGATTTGTTTAGAGTCTTCGGAGTCACCTAGTGCAG,46100 fluorescence intensity (a.u.)
16,GTTGATGATGTGGCTTCTTGCTTGTCTTGCTTTATAGGAGCGGAGTCACCTAGTGCAG,5720 fluorescence intensity (a.u.)
17,TGTAATTTAATTTTGCCTCCACATTTCCTGACTTTGGCCACGGAGTCACCTAGTGCAG,45700 fluorescence intensity (a.u.)
18,TTTCGTGATAATTTTGTGTGCAATCACAACAATTTGAAATCGGAGTCACCTAGTGCAG,6180 fluorescence intensity (a.u.)
19,TTGGAGATGATTGATTGGAAATCTTCTTCCAGTCTCCTCTCGGAGTCACCTAGTGCAG,61700 fluorescence intensity (a.u.)
20,TATTCAATCATCCAAGGTTTGCATATCATTGACCGGCGTGCGGAGTCACCTAGTGCAG,14400 fluorescence intensity (a.u.)
21,ACCAAACGCCTTGATTGAAACCATCGATATACATATGTAACGGAGTCACCTAGTGCAG,34900 fluorescence intensity (a.u.)
22,AAACTGATTGACGGTTTTCTTTCTAAAACTGATTTTCAGGCGGAGTCACCTAGTGCAG,43200 fluorescence intensity (a.u.)
